Test [1] has as its target G protein-coupled receptor kinase 5 (Homo sapiens) (UniProt P34947). The conditions noted are these: at 1 µM.
Test [2] has as its target G protein-coupled receptor kinase 6 (Homo sapiens) (UniProt P43250). The conditions noted are these: at 1 µM.
The target in test [3] is Tyrosine-protein kinase Fer (Homo sapiens) (UniProt P16591). The conditions noted are these: at 10 µM.
The target in test [4] is Tyrosine-protein kinase Fes/Fps (Homo sapiens) (UniProt P07332). The following applies: at 1 µM.
Test [5] shares this target. The following applies: at 10 µM.
The target of test [6] is Tyrosine-protein kinase Fgr (Homo sapiens) (UniProt P09769). The conditions noted are these: at 1 µM.
For test [7] the target is unchanged. The conditions noted are these: at 10 µM.
For test [8], the target named is Vascular endothelial growth factor receptor 1 (Homo sapiens) (UniProt P17948). The conditions noted are these: at 1 µM.
Vascular endothelial growth factor receptor 1 (Homo sapiens), sequence (P17948 whole entry): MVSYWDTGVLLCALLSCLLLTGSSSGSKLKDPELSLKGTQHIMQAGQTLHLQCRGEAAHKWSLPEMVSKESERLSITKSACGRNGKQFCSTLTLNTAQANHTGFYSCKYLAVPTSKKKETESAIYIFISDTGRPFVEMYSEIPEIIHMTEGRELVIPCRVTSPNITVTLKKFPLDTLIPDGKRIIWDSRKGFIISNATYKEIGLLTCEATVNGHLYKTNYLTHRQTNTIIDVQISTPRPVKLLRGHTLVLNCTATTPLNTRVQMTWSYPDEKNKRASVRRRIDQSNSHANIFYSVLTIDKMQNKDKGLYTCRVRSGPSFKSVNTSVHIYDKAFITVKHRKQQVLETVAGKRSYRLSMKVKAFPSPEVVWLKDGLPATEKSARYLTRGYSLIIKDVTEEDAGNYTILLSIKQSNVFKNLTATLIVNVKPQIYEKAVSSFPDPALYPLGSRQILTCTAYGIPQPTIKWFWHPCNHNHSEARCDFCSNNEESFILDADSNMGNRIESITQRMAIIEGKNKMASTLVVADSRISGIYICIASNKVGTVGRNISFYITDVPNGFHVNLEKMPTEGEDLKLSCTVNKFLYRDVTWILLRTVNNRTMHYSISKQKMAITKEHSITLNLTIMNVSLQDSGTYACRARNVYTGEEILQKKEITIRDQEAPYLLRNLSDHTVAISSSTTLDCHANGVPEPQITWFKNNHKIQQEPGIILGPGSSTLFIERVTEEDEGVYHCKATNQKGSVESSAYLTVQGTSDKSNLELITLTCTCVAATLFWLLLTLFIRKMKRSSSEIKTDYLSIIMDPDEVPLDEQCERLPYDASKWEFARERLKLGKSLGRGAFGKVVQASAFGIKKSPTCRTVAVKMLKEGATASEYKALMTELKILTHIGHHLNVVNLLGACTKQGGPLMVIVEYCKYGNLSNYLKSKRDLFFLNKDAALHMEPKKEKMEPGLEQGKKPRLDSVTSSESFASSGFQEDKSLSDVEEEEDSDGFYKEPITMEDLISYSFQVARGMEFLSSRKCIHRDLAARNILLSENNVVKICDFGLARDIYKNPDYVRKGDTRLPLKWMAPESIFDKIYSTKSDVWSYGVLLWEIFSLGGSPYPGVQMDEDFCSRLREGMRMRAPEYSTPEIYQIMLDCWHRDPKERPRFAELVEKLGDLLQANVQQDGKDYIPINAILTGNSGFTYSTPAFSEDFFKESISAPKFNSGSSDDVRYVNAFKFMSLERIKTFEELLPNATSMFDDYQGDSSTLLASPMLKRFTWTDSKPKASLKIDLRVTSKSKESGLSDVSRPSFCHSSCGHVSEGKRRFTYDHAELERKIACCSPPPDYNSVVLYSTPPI
The target is the same in test [9]. The following applies: at 10 µM.
Test [10] has as its target Receptor-type tyrosine-protein kinase FLT3 (Homo sapiens) (UniProt P36888). The conditions noted are these: at 1 µM.
For test [11] the target is unchanged. The following applies: at 10 µM.
In test [12] the target is Vascular endothelial growth factor receptor 3 (Homo sapiens) (UniProt P35916). The following applies: at 1 µM.
Vascular endothelial growth factor receptor 3 (Homo sapiens), sequence (P35916 whole entry): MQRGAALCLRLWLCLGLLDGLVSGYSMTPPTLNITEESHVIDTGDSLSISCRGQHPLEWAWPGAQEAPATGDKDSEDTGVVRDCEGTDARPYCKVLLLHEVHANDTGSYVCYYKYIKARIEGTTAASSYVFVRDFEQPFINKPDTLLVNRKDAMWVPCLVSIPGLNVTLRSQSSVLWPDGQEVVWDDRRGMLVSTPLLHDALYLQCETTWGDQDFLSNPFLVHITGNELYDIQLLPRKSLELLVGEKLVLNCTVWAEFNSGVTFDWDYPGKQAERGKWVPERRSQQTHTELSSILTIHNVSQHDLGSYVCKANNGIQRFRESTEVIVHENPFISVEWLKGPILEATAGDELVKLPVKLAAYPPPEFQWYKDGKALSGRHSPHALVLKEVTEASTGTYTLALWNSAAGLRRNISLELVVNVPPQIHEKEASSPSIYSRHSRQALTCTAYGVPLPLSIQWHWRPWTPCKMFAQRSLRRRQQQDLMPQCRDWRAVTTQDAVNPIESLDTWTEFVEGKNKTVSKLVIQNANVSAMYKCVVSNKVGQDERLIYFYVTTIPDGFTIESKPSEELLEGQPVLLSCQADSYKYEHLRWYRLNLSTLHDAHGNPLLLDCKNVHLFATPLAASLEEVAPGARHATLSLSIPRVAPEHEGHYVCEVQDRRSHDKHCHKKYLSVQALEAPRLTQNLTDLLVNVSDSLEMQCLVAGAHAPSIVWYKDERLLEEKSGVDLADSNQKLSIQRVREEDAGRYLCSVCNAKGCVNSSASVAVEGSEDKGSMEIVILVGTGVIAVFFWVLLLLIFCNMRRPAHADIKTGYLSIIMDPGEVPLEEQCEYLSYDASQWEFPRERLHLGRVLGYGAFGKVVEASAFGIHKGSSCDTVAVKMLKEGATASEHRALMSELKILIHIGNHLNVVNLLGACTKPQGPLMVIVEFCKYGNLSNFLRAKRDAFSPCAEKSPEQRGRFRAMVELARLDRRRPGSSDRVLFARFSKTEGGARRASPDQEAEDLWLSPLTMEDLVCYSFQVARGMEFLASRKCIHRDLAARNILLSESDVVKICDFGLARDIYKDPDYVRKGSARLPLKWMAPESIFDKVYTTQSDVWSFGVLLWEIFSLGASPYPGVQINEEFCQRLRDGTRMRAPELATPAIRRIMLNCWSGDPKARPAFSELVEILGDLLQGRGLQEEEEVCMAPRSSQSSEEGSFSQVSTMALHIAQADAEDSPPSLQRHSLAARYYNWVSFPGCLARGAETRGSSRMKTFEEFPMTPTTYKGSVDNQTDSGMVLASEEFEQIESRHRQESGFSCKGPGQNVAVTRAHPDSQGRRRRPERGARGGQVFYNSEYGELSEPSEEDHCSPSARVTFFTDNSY
For test [13] the target is unchanged. The following applies: at 10 µM.
In test [14] the target is Macrophage colony-stimulating factor 1 receptor (Homo sapiens) (UniProt P07333). The conditions noted are these: at 1 µM.
Macrophage colony-stimulating factor 1 receptor (Homo sapiens), sequence (P07333 whole entry): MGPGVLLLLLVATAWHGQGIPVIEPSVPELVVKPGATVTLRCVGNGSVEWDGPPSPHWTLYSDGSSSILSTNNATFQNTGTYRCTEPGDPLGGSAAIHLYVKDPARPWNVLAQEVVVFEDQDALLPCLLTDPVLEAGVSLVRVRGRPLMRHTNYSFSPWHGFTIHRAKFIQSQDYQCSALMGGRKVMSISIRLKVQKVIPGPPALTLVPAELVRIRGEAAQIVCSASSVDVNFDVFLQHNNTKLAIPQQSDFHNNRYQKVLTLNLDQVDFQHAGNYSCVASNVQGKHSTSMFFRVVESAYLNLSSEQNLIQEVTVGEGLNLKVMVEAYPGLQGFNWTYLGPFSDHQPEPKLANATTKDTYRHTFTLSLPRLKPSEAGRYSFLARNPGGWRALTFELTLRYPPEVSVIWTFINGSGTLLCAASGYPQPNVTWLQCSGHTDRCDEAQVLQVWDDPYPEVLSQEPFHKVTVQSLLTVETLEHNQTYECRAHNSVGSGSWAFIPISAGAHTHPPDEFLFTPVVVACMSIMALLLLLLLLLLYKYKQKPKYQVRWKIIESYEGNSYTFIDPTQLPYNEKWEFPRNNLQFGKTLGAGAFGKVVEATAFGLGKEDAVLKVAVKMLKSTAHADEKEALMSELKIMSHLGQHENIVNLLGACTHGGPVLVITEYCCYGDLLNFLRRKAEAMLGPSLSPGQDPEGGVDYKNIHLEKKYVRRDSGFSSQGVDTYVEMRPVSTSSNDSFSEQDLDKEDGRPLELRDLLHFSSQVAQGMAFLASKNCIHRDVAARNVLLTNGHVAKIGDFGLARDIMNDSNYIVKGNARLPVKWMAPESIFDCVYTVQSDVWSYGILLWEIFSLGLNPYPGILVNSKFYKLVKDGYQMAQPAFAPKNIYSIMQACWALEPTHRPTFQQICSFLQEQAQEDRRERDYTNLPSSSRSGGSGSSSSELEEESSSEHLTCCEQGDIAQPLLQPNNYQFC
Test [15] has the same target. The following applies: at 10 µM.
The target in test [16] is Tyrosine-protein kinase Fyn (Homo sapiens) (UniProt P06241). The following applies: at 1 µM.
Test [17] shares this target. The following applies: at 10 µM.
Test [18] deals with T1, Mitogen-activated protein kinase kinase kinase kinase 2 (Homo sapiens) (UniProt Q12851).
T1 sequence (whole entry): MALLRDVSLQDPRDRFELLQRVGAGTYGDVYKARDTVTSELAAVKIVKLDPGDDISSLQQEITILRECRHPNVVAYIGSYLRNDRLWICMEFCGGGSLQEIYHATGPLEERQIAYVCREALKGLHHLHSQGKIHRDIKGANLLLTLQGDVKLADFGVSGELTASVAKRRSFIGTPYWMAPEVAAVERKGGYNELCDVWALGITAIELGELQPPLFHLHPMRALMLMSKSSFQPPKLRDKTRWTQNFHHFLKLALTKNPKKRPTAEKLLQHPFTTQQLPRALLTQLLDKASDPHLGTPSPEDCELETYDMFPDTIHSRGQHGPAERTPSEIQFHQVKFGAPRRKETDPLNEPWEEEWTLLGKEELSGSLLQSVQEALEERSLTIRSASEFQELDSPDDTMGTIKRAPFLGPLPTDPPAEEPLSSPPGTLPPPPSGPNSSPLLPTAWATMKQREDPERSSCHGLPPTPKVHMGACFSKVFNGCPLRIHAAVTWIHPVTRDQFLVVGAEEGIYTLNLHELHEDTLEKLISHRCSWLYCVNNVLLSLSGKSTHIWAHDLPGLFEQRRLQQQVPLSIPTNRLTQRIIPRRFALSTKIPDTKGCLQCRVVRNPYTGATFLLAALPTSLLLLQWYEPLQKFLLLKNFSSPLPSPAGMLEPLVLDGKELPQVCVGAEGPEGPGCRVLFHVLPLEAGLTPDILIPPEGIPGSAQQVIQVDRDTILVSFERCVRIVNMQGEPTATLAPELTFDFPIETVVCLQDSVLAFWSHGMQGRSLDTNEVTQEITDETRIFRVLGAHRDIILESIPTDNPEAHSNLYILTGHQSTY
The conditions noted are these: at 1 µM.

Test [19] deals with T1, Mitogen-activated protein kinase kinase kinase kinase 2 (Homo sapiens). The following applies: at 10 µM.
For test [20], the target named is G protein-coupled receptor kinase 5 (Homo sapiens) (UniProt P34947). The following applies: at 10 µM.

Receptor-type tyrosine-protein kinase FLT3 (Homo sapiens), sequence (P36888 whole entry): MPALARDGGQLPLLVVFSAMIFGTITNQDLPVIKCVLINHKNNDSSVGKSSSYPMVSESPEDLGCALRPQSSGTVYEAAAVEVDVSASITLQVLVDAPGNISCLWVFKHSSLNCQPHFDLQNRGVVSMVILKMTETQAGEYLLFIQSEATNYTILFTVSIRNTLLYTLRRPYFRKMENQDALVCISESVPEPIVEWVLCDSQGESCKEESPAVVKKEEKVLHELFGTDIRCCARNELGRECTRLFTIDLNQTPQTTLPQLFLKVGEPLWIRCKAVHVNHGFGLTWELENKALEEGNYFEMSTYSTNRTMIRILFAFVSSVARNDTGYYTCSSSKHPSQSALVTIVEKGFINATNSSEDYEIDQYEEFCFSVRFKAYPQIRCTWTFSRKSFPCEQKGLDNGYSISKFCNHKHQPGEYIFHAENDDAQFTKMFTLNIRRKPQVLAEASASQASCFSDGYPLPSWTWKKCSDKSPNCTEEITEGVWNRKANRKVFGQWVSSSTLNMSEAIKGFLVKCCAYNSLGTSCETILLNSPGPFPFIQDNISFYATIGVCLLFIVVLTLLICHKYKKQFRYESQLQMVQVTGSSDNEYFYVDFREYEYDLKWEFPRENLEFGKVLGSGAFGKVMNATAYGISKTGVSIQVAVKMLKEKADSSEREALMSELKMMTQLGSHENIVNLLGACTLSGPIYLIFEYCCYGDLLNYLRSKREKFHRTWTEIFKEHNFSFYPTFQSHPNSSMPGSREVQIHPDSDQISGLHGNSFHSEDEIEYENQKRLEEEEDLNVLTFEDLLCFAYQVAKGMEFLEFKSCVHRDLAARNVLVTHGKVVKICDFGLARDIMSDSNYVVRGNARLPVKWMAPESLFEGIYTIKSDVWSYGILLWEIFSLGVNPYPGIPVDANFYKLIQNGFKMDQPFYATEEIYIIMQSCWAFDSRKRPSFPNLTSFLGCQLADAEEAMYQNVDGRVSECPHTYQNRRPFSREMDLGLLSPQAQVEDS

Regarding `O=C1NC(=O)C(c2cn(CCCO)c3ncccc23)=C1c1cnccn1`, in test [1], the residual activity stood at 100%.
Still for that read-out and setting: the same measure for `CC(C)(C)n1nc(Cc2cccc3ccccc23)c2c(N)ncnc21`: 108%.
As for `O=C1NC(=O)c2c1c1c3ccccc3[nH]c1c1[nH]c3cc(Br)ccc3c21`, the residual activity in test [1] and in [2] was 102% in each case.
As for `O=C1Nc2ccc3ncsc3c2/C1=C/c1c[nH]cn1`, the residual activity in test [3] came out at 40%; in test [4], 62%; in test [5] it was 15%; in test [6] it was 47%; in test [7] it was 15%; in test [8], 1%. Further, the residual activity in test [9] turned out to be 0%; in test [10], 1%; in test [11], 0%; in [12], 0%; in [13], 0%; in test [14] it was 22%. In addition, the residual activity is 3% in test [15]; 46% in test [16]; 12% in [17]; 7% in [18]; 1% in [19]; 71% in [1]. The residual activity in test [20] came out at 25%.
For the molecule `CN[C@@H]1C[C@H]2O[C@@](C)([C@@H]1OC)n1c3ccccc3c3c4c(c5c6ccccc6n2c5c31)C(=O)NC4`, the residual activity is 0% in test [8]; -1% in test [9]; -1% in test [10]; -1% in test [11]; 0% in test [19].
Turning to `COc1cc2ncnc(Nc3ccc(OCc4ccccc4)cc3)c2cc1OC`, the residual activity came to 98% in test [3]; 131% in test [4]; 97% in test [5]; 67% in test [6]; 42% in [7]; 57% in test [8]. For the same molecule, the residual activity stood at 27% in [9]; 40% in [10]; 24% in test [11]; 6% in test [12]; 2% in test [13]; 20% in test [14]. Besides, the residual activity in [15] was found to be 11%; in test [16], 79%; in test [17] it was 64%; in [18], 101%; in test [19] it was 85%; in test [1], 101%. The values for the residual activity in test [20] and in test [2] were 97% and 98%, respectively.
Regarding `O=C1c2ccccc2-c2nc3nnnn3nc21`, the residual activity in test [3] was found to be 103%; in [6], 104%; in test [7] it was 78%; in test [10], 103%; in [11] it was 78%; in test [13] it was 70%. In addition, the values for the residual activity in [1] and in test [20] were 107% and 77%, respectively.
For `COc1cc2nccc(Oc3ccc(NC(=O)Nc4cc(C)on4)c(Cl)c3)c2cc1OC`, the residual activity in [1] was 105%.
On the same count and under the same terms, the same measure for `COc1cc2ncnc(Nc3cccc(Cl)c3)c2cc1OC`: 108%; for `Nc1nc(Nc2ccc(S(N)(=O)=O)cc2)nn1C(=O)c1c(F)cccc1F`: 78%.
Take `CCn1cnc2c(Nc3cccc(Cl)c3)nc(N[C@@H]3CCCC[C@@H]3N)nc21`: the residual activity in test [3] was found to be 39%; in [4], 55%; in [5], 9%; in [6] it was 18%; in test [7], 3%; in test [8], 63%. Also, the residual activity was found to be 15% in [9]; 18% in test [10]; 1% in test [11]; 50% in [12]; 2% in [13]; 54% in [14]. The residual activity in test [15] was determined as 11%; in test [16], 8%; in test [17] it was 0%; in test [18], 43%; in test [19], 7%; in [1], 96%. The residual activity in [20] worked out at 66%; in test [2], 91%.
Regarding `Cn1c2ccccc2c2c3c(c4c5ccccc5n(CCC#N)c4c21)CNC3=O`, the residual activity in test [1] turned out to be 69%.
`COC(=O)[C@@]1(O)C[C@H]2O[C@]1(C)n1c3ccccc3c3c4c(c5c6ccccc6n2c5c31)C(=O)NC4`: the residual activity in [3] was 0%; in [4], 7%; in test [5] it was 1%; in test [6], 3%; in [7], -1%; in test [8] it was 0%. The residual activity in test [9] turned out to be 0%; in test [10], 0%; in [11] it was 1%; in [12], 0%; in test [13], 1%; in [14] it was 2%. Moreover, the residual activity turned out to be 1% in [15]; 4% in test [16]; 0% in test [17]; 0% in test [18]; 1% in [19]; 40% in test [1]. Besides, the figures for the residual activity in [20] and in [2] were 5% and 36%, respectively.
As for `CC(C)[C@H](CO)Nc1nc(Nc2cccc(Cl)c2)c2ncn(C(C)C)c2n1`, the residual activity in test [3] is 26%; in test [4], 79%; in test [5], 19%; in test [6], 23%; in test [7], 0%; in test [8], 88%. For the same molecule, the residual activity in test [9] came to 43%; in test [10] it was 17%; in test [11], 2%; in test [12], 42%; in [13], 3%; in test [14] it was 70%. The residual activity in [15] is 34%; in [16], 4%; in [17] it was -1%; in test [18], 75%; in [19] it was 23%; in test [1], 97%. The residual activity in test [20] was 82%.
For `COc1ccc2c(c1)/C(=C/c1cnc[nH]1)C(=O)N2`, the residual activity in [6] was 69%; in test [7], 16%; in test [10] it was 10%; in test [11] it was 0%; in test [14] it was 41%; in [15] it was 14%. The residual activity in test [16] was found to be 67%; in test [17], 25%; in test [18], 23%; in test [19] it was 3%.
As to `O=C(Nc1nc2ccccc2n1CCN1CCOCC1)c1cccc([N+](=O)[O-])c1`, the residual activity in test [1] is 107%.
`O=C1NC(=O)c2c1c1c3ccccc3n3c1c1c2c2ccccc2n1C1CCC3O1`: the residual activity is 20% in test [3]; 90% in [4]; 99% in test [5]; 7% in [8]; 4% in test [9]; 24% in test [10]. Further, the residual activity in test [11] stood at 3%; in [12], 0%; in test [13] it was 2%; in [14], 30%; in [15], 26%; in test [16] it was 81%. Moreover, the residual activity in test [17] came to 75%; in test [18], 20%; in test [19] it was 10%.
Consider `N/C(=N\[N+](=O)[O-])N/N=C\c1ccc(-c2cccc([N+](=O)[O-])c2)o1`, for which the residual activity in test [8] turned out to be 86%; in [9], 72%; in test [10], 73%; in test [11], 48%; in [12], 58%; in test [13], 42%. The residual activity was 67% in [14]; 65% in test [15]; 77% in test [16]; 83% in test [17]; 87% in [19]; 97% in [2].
